The text below walks through data of PubChem BioAssay (Tox21).

Records with an inconclusive call do not appear. Unmarked numbers belong to inactive results. Calls of active or inactive are those of the source. The call rests on the fitted dose curve; in most records, active means well fitted cell-killing curve with a large enough effect in the repeat runs; inconclusive means weak or mixed curves, or effect the other way; inactive means flat fitted curve, though single readings scatter.
On the % scale 0 is the no-effect control and ±100 the full control effect.

The assay in a line: cAMP Responsive Elements (CRE) small molecule agonists, cell-based qHTS assay: qHTS cell viability counter screen (AID 2060914).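 Further: viability read after 3 h of compound exposure; nearly all actives have a fitted effect of over 50% in size.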 The note with it: CRE-bla HEK293T viability, CellTiter-Glo luminescence, 5 h; series mostly up to 92.4 µM; activity change, negative = cytotoxicity: at the top concentration. The source says: National Center for Advancing Translational Sciences [NCATS]
Division of Preclinical Innovation [DPI]
U.S. Environmental Protection Agency [EPA]
National Institutes of Environmental Health Sciences [NIEHS]
National Toxicology Program [NTP]
U.S. Food and Drug Administration [FDA]
CREB (cyclic-AMP Responsive Element Binding Protein) is a cellular transcription factor. It binds to certain DNA sequences called cAMP Responsive Elements (CRE) and regulates the transcription of the genes. […] This cell line can be used to find agonists/antagonists of the cyclic AMP signaling pathway. The activation of the report gene under culture conditions can be detected by fluorescence intensity. This cell line has been used to screen the Tox21 10K compound library to identify agonists that induce oxidative stress. The cytotoxicity of the Tox21 compound library against the CRE-bla cell line was tested in parallel by measuring the cell viability using CellTiter-Glo assay (Promega, Madison, WI) in the same wells.
Tox21 Assay Protocol Summary:
CRE-bla Hek 293T cells were suspended in assay medium (DMEM containing 10% dialyzed FBS, 0.1 mM NEAA, 1 mM sodium pyruvate and 25 mM HEPES) and dispensed at 2,000 cells/5 uL /well into 1536-well black wall/clear bottom plates using a Multidrop Combi (ThermoFisher Scientific, Waltham, MA) dispenser. After the assay plates were incubated at 37 C/5% CO2 for 18 hrs, 23 nL of compounds dissolved in DMSO, positive controls or DMSO only was transferred to the assay plate by a pintool workstation (Kalypsys, San Diego, CA). After the plates were incubated at 37 C/5% CO2 for 3 hrs, 1 uL of LiveBLAzer B/G FRET substrate (Invitrogen, Carlsbad, CA) was added to each well using Bioraptr Flying Reagent Dispenser (FRD, Aurora Discovery, San Diego, CA). The plates were incubated at room temperature for 2 h, then fluorescence intensities were measured using an Envision plate reader (PerkinElmer, Shelton, CT) at Excitation 405nm, Emission 460nm and 530nm. The % activity was determined from the ratio of 460nm/530nm. For cell viability readout that measures cytotoxicity, 4 uL /well of CellTiter-Glo reagent was added into the assay plates using Bioraptr FRD. After 30 min incubation at room temperature, the luminescence intensity in the assay plates was measured using a ViewLux (PerkinElmer, Shelton, CT) plate reader.
`C[C@]12CCC(=O)C=C1CC[C@@H]1[C@@H]2[C@@H](O)C[C@@]2(C)[C@H]1CC[C@]2(O)C(=O)CO`: the Potency result was “inactive”.

Turning to `OCC(O)CO`, the Potency entry was “inactive”.

For `O=C(/C=C/C=C/c1ccc2c(c1)OCO2)N1CCCCC1`, the Potency entry was “inactive”.

On to `CCNC(=O)NCCCOc1cccc(CN2CCCCC2)c1`, for which the “activity change, negative = cytotoxicity” value was -14.2% [at 42.5 µM].

On to `C/C(=C(/OCCOc1ccc(Cl)cc1)c1ccc(Cl)cc1Cl)n1ccnc1`, for which the “activity change, negative = cytotoxicity” value is -2.43% [at 42.5 µM].

Regarding `O=c1[nH]c2ccc(S(=O)CCN3CCC(Cc4ccc(F)cc4)CC3)cc2o1` (stereo not given), the “activity change, negative = cytotoxicity” value was 4.63%.

As to `O=C1NCCN1CCN1CCC(c2cn(-c3ccc(F)cc3)c3ccc(Cl)cc23)CC1`, the “activity change, negative = cytotoxicity” value is -24.7% [at 42.5 µM].

For `CC(=O)CCc1ccc(O)cc1`, the “activity change, negative = cytotoxicity” value is 3.27%.

`COc1ccc(C)cc1[N+](=O)[O-]`: the “activity change, negative = cytotoxicity” value is 0.0444%.

With `CCOc1ccccc1C(N)=O`, the Potency result is “inactive”.

Regarding `COc1cccc(OC)c1C(=O)O`, the “activity change, negative = cytotoxicity” value was 9.51%.

On to `COC(=O)c1ccccc1`, for which the Potency result is “inactive”.

Turning to `CCN1CCCC1CN` (stereo not given), the “activity change, negative = cytotoxicity” value was -2.77% [at 42.5 µM].

On to `C=Cc1ccc(C(C)(C)C)cc1`, for which the “activity change, negative = cytotoxicity” value was 0.745%.

On to `CCCCCCCCN`, for which the “activity change, negative = cytotoxicity” value was -10.4%.

Take `CC(C)(C)c1cc(C=O)cc(C(C)(C)C)c1O`: the “activity change, negative = cytotoxicity” value was -1.45% [at 42.5 µM].

`C=CC(=O)CCCCC`: the “activity change, negative = cytotoxicity” value was 0.971%.

Consider `C[C@]12CCC(=O)C=C1C=C[C@@H]1[C@@H]2CC[C@@]2(C)[C@H]1CC[C@@]21CCC(=O)O1`, for which the “activity change, negative = cytotoxicity” value is -1.1% [at 42.5 µM].

As to `NC(=O)N(O)[C@@H]1COc2cc(OCc3ccccc3)ccc21`, the “activity change, negative = cytotoxicity” value was -0.583%.

In the case of `Clc1cccnc1`, the “activity change, negative = cytotoxicity” value is 2.98%.

As for `Nc1nc(-c2ccccc2)cs1`, the “activity change, negative = cytotoxicity” value is -5.79%.

Take `CC(O)(P(=O)(O)O)P(=O)(O)O`: the Potency result is “inactive”.

In the case of `N#Cc1ccc(C(=O)O)cc1`, the “activity change, negative = cytotoxicity” value is 0.656%.

For `C[C@@H]1C[C@H]2[C@@H]3CCC4=CC(=O)C=C[C@]4(C)[C@@]3(F)[C@@H](O)C[C@]2(C)[C@H]1C(=O)CO`, the “activity change, negative = cytotoxicity” value is 5.7% [at 42.5 µM].

For the compound `Cc1c(-c2ccccc2)oc2c(C(=O)OCCN3CCCCC3)cccc2c1=O`, the “activity change, negative = cytotoxicity” value is 9.27% [at 42.5 µM].

For `C=CS(=O)(=O)O`, the “activity change, negative = cytotoxicity” value is 11.7%.

Take `CC1=CC[C@H](C(C)C)C=C1`: the “activity change, negative = cytotoxicity” value is -9.59%.

On to `CC(C)CC(=O)OCc1ccccc1`, for which the “activity change, negative = cytotoxicity” value is 8.95%.

For the compound `CC(C)(C)C(=O)c1ccccc1`, the “activity change, negative = cytotoxicity” value is 0.0789%.

As for `C[C@@H]1CN(CCCn2c3ccccc3c3ccccc32)C[C@H](C)N1`, the “activity change, negative = cytotoxicity” value is 4.9% [at 42.5 µM].

For the compound `CCCCCCCCCC/C=C/C#N`, the “activity change, negative = cytotoxicity” value is 4.66%.

`COc1cc([C@@H]2c3cc4c(cc3[C@@H](O[C@@H]3O[C@@H]5CO[C@@H](C)O[C@H]5[C@H](O)[C@H]3O)[C@H]3COC(=O)[C@H]23)OCO4)cc(OC)c1O`: the “activity change, negative = cytotoxicity” value was 1.53%.

Regarding `CC(C(=O)O)c1ccc(C(=O)c2cccs2)cc1` (stereo not given), the “activity change, negative = cytotoxicity” value is -7.8% [at 42.5 µM].

For the compound `CN1CCC(OC(c2ccccc2)c2ccccc2)CC1`, the “activity change, negative = cytotoxicity” value was 1.42% [at 42.5 µM].

`CCCCCCCCCCCCCCCCC`: the “activity change, negative = cytotoxicity” value was -1.87%.

As to `c1cnccn1`, the “activity change, negative = cytotoxicity” value was 3.38%.

With `O=C(OC[C@H]1O[C@@H](OC(=O)c2cc(O)c(O)c(OC(=O)c3cc(O)c(O)c(O)c3)c2)[C@H](OC(=O)c2cc(O)c(O)c(OC(=O)c3cc(O)c(O)c(O)c3)c2)[C@@H](OC(=O)c2cc(O)c(O)c(OC(=O)c3cc(O)c(O)c(O)c3)c2)[C@@H]1OC(=O)c1cc(O)c(O)c(OC(=O)c2cc(O)c(O)c(O)c2)c1)c1cc(O)c(O)c(OC(=O)c2cc(O)c(O)c(O)c2)c1`, the activity change, negative = cytotoxicity was -4.58% [at 18.9 µM].

For the compound `CN1CCC(=C2c3ccccc3C=Cc3ccccc32)CC1`, the “activity change, negative = cytotoxicity” value was 1.44% [at 42.5 µM].

As to `C=C[C@H]1CN2CC[C@H]1C[C@H]2[C@H](O)c1ccnc2ccc(OC)cc12`, the Potency entry was “inactive”.

On to `Cl/C(=C\n1cncn1)c1ccc(Cl)cc1Cl`, for which the “activity change, negative = cytotoxicity” value is 3.75% [at 42.5 µM].
